Consider 65 molecules from PubChem BioAssay AID2129 (The Scripps Research Institute Molecular Screening Center, 2009).

Hit rate of the full screen: of about 320,000 compounds, about 2,200 (0.69%) were called active. This is one part of a sample in which actives are shown more often than they occur. A number with no mark means an inactive call.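 How the source made its calls: active means inhibition above the mean of all tested compounds plus 3 SD, cutoff set per campaign (cut at about 30% in these data); inactive means the rest.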

In this assay the target is Bcl-2-like protein 1 (Homo sapiens) (UniProt Q07817). Nature of the assay: inhibitors of human Bcl-xL, primary screen, biochemical, fluorescence polarization, HTS (AID 2129).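 Further: 0% = DMSO wells and 100% = unlabeled Bim-BH3 peptide competitor; inhibitors lower millipolarization by displacing the labeled peptide.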 Conditions: GST-Bcl-xL / FITC-Bim BH3 peptide fluorescence polarization; at 10.9 µM; stronger effect = higher value.
Chain of Bcl-2-like protein 1 (Homo sapiens) (Q07817 whole entry, looked up): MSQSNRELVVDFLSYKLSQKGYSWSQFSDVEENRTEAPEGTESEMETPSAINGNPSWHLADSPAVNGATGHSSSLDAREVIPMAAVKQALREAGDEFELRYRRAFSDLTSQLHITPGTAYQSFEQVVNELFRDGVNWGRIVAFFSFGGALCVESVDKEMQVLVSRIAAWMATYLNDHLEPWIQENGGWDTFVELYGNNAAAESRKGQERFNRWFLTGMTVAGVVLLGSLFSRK
In the case of `COc1ccc(Nc2ccc([N+](=O)[O-])cn2)cn1`, the inhibition is 47.6% (active).
Under `O=C(O)/C=C/c1ccc(S(=O)(=O)N2CCCCCC2)cc1` stands -3.18%; under `Cc1cc(F)ccc1N1CCC(N2CCN(C)C(CCO)C2)CC1` (stereo not given), 8.78%; under `CC1CCN(C(=O)COC(=O)c2cc(=O)[nH]c3ccccc23)CC1`, 2.08%.
Turning to `Cc1cc(C(=O)NC2CCN(Cc3ccccc3)CC2)n[nH]1`, the inhibition was 1.91%.
Take `Cc1cc(-c2csc(N)n2)c(C)n1Cc1ccccc1`: the inhibition is 11.3%.
As to `COc1ccc(CNC(=O)C2CCN(S(=O)(=O)c3ccc(SC)cc3)CC2)cc1`, the inhibition is 9.54%.
As to `Cc1coc(C)c1C(=O)CC1(O)C(=O)N(C)c2ccc(Cl)cc21` (stereo not given), the inhibition was 3.68%.
In the case of `O=C(Nn1c(SCc2ccc([N+](=O)[O-])cc2)nc2ccccc2c1=O)c1ccc(F)cc1`, the inhibition was -2.84%.
In the case of `O=C(/C(=C/c1cccc(Cl)c1)c1nc2ccccc2[nH]1)c1ccccc1` it was -0.83%; in that of `O=C(CCn1c(SCC(=O)c2ccccc2)nc2ccccc2c1=O)NCc1ccc(F)cc1`, 49.4% (active).
Take `CCOc1nc(OCC)nc(-n2cc(-c3ccccc3)nn2)n1`: the inhibition is 6.35%.
For the molecule `Cc1ccc(Cc2cnc(NC(=O)/C(C#N)=C/c3ccc(-c4cccc([N+](=O)[O-])c4)o3)s2)cc1`, the inhibition was 1.29%.
In the case of `COc1cc2nc(CN(C)Cc3ccc(F)cc3)[nH]c(=O)c2cc1OC`, the inhibition was -1.08%.
Take `CC(=O)Nc1ccc(NS(=O)(=O)c2cc(C)sc2C)cc1`: the inhibition was 1.44%.
Turning to `CC(=O)n1c(C=Nc2ccccc2)c(O)c2ccccc21`, the inhibition is -15.2%.
With `CCOC(=O)C(Cc1ccccc1)NC(=O)CCC(=O)c1ccc(OC)cc1` (stereo not given), the inhibition is 6.1%.
Regarding `COC(=O)C[n+]1cccc2ccccc21`, the inhibition is 173% (active).
For the molecule `O=C(CSc1nnc(SCc2ccc(Cl)cc2)s1)N/N=C/c1ccccc1Cl`, the inhibition is -6.66%.
On to `O=S(=O)(c1ccc(SCc2ccccc2)nc1)N1CCCCCC1`, for which the inhibition is 5.07%.
`O=C(O)CCn1c(Cc2ccccc2)nc2ccccc21`: the inhibition is 1.07%.
Consider `Cc1ccc(NC(=O)CN(C)S(=O)(=O)c2cnc[nH]2)cc1C`, for which the inhibition is 2.37%.
Under `COc1ccc(-c2cc(C(=O)N(C)Cc3ccccc3)c3ccccc3n2)cc1` stands 4.34%; under `C#CCOCCOCCOCCNc1nc(N2CCN(C(=O)C([C@@H](C)CC)n3cc(C(N)COC(=O)C(F)(F)F)nn3)CC2)nc(N2CCN(C(=O)[C@H](Cc3ccc(O)cc3)n3cc(C(N)[C@H](C)CC)nn3)CC2)n1` (stereo not given in full), 14.5%.
`CN1CCc2nc(SC(C(=O)O)c3ccccc3)c(C#N)c(-c3cccs3)c2C1` (stereo not given): the inhibition was 31.4% (active).
For `O=c1ccc2c(-c3ccccc3S(=O)(=O)O)c3ccc(O)c(O)c3oc-2c1O`, the inhibition was 92.5% (active).
Regarding `Clc1cc(NC2CCCCC2)ncn1`, the inhibition was 6.31%.
As to `Cc1ccc(O)c(-c2cc(C(=O)Nc3c(C)n(C)n(-c4ccccc4)c3=O)[nH]n2)c1`, the inhibition is 2.52%.
In the case of `O=C(COC(=O)Cn1cnc2ccccc21)Nc1cccc2c1C(=O)c1ccccc1C2=O` it was 137% (active); in that of `O=C(Oc1cccc(O)c1)C1CCCCC1`, 1.38%; in that of `Cc1noc(C)c1CSCC(=O)Nc1nc2ccc(Oc3ccccc3)cc2s1`, 3.02%.
As for `CN(C(=O)COC(=O)CCCc1c[nH]c2ccccc12)c1c(N)n(Cc2ccccc2)c(=O)[nH]c1=O`, the inhibition was -5.75%.
On to `O=C(NCCc1ccc(C(F)(F)F)cc1)c1ccc2c(c1)OCO2`, for which the inhibition was 2.41%.
Consider `COc1ccccc1C(=O)N/C(=C/c1ccc2c(c1)OCO2)C(=O)Nc1cccc(C(=O)O)c1`, for which the inhibition is 8.09%.
Regarding `CC(C)OC(=O)CN1C(=O)C(=O)c2ccccc21`, the inhibition is 10.2%.
For `CCOC(=O)c1c(C)oc2cc(Sc3ccccc3)c(O)c(O)c12`, the inhibition was 39% (active).
For `Cc1c(C(=O)NC(C)C2CC3CCC2C3)cccc1[N+](=O)[O-]` (stereo not given), the inhibition was 0.81%.
`Cc1ccnc(NC(=O)C2CCN(S(=O)(=O)c3c(C)c(C)cc(C)c3C)CC2)c1`: the inhibition was -0.18%.
In the case of `Cc1ccc(NC(=O)CSc2nc(=O)n(CCN(C)C)c3c2CCCC3)c(C)c1` it was 0.09%; in that of `Cc1nn(C(C)(C)C)c(OC(=O)CC(C)C)c1S(=O)(=O)c1ccccc1`, 2.54%.
In the case of `Cc1cc(C)c(/C=C2\C(=O)Nc3ccccc32)[nH]1` it was 163% (active).
With `O=C(CNC(=O)Cc1ccccc1)N=Nc1c(O)[nH]c2ccc(Br)cc12`, the inhibition was 10.3%.
On to `C=CCOc1cccc(C2C(C(=O)c3ccc(C)o3)=C(O)C(=O)N2c2nnc(C)s2)c1` (stereo not given), for which the inhibition is 88.7% (active).
Consider `CCc1c(-c2ccccc2)nc(N)c(C#N)c1-c1cccs1`, for which the inhibition was 6.16%.
For the molecule `CC(C)c1ccc(C2C(C(=O)c3ccco3)=C(O)C(=O)N2CC2CCCO2)cc1` (stereo not given), the inhibition is 1.85%.
Regarding `COc1cc(C2/C(=C(\O)c3ccc4c(c3)CC(C)O4)C(=O)C(=O)N2Cc2ccco2)ccc1O` (stereo not given), the inhibition was 0.14%.
As to `C/C(Cl)=C\Cn1c(Nc2cccc(C)c2)nc2c1c(=O)n(C)c(=O)n2C`, the inhibition was 3.4%.
With `COCCn1c(N)c(N(Cc2ccccc2)C(=O)C2CCCCC2)c(=O)[nH]c1=O`, the inhibition is -0.25%.
With `CC1(OC(=O)CCc2ccccc2)C(=O)C=C2C=C(c3ccc(C#N)cc3)N(CCc3ccccn3)C=C2C1=O` (stereo not given), the inhibition is 25.8%.
Under `COc1ccc2nc(SCc3ccccc3)nc(C)c2c1` stands 1.64%.
In the case of `NNC(=O)c1oc2nc(-c3ccccc3)cc(-c3ccco3)c2c1N`, the inhibition was -35.7%.
Under `C=CCc1ccccc1OCC(=O)N/N=C/c1ccccc1OCC` stands 0.68%.
In the case of `COc1cc(SC)ccc1C(=O)Nc1cc(C)ccn1` it was -0.05%; in that of `Cn1c2c(c(=O)n(C)c1=O)C1c3ccccc3OCC1C(C)(C)O2` (stereo not given), 3.9%.
Take `CCOc1ccc(/C=N/OCC(=O)NCc2cccs2)cc1`: the inhibition was 2.85%.
`NC(=O)c1ccc(Nc2ccc3c(c2)CCC3)c([N+](=O)[O-])c1`: the inhibition was 2.16%.
Regarding `C=C1c2c(Cl)ccc(O)c2C(O)=C2C(=O)[C@]3(O)C(O)=C(C(N)=O)C(=O)[C@@H](N(C)C)[C@@H]3[C@@H](O)C12` (stereo not given in full), the inhibition is 31.6% (active).
In the case of `Cc1cc2ccccc2n1CCNC(=O)COc1ccc2ccccc2c1`, the inhibition was 4.61%.
For `C=CCN(C(=O)Nc1ccc2oc(C)nc2c1)c1ccccc1`, the inhibition is 13.5%.
Under `CCOC(=O)c1cc2n(c1N)-c1ccccc1C2=O` stands 140% (active); under `Cn1cnnc1SCc1nnc(-c2ccccc2Br)o1`, 2.35%.
Under `COc1cccc(-c2nc(CS(=O)CC(=O)NCc3ccc(F)cc3)c(C)o2)c1` (stereo not given) stands 7.05%; under `CC(=O)NNC(=O)c1csc(Cc2c(Cl)sc3ccc(Cl)cc23)n1`, 1.7%.
As for `CCCCCCCNc1nc(Cl)nc(NCCO)n1`, the inhibition is 5.24%.
In the case of `O=c1[nH]c(-c2ccccc2)c(-c2ccccc2)[nH]1` it was 1.54%.

As usually defined, the inhibition is the drop in the measured response relative to a control, in per cent.
